Source: PubChem BioAssay
KCNQ2 enhance: enhances the rat KCNQ2 potassium channel; AID 2239; O88943; 0.54% of 310,000 active; CHO-K1 KCNQ2, FluxOR thallium flux fluorescence; hits give high values; B-score at 10 µM;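 active = fluorescence ratio B-score at least 3 SD of library B-scores, with initial fluorescence B-score within 3 of them, cut at about 5.3 in these data; same plate scores as AID 2156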;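 note: B-score of peak minus minimum over baseline fluorescence ratio after K+ and Tl+ stimulus; positive B-score means potentiation of KCNQ2 with more thallium influx and brighter signal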
Target sequence (O88943 whole entry, looked up): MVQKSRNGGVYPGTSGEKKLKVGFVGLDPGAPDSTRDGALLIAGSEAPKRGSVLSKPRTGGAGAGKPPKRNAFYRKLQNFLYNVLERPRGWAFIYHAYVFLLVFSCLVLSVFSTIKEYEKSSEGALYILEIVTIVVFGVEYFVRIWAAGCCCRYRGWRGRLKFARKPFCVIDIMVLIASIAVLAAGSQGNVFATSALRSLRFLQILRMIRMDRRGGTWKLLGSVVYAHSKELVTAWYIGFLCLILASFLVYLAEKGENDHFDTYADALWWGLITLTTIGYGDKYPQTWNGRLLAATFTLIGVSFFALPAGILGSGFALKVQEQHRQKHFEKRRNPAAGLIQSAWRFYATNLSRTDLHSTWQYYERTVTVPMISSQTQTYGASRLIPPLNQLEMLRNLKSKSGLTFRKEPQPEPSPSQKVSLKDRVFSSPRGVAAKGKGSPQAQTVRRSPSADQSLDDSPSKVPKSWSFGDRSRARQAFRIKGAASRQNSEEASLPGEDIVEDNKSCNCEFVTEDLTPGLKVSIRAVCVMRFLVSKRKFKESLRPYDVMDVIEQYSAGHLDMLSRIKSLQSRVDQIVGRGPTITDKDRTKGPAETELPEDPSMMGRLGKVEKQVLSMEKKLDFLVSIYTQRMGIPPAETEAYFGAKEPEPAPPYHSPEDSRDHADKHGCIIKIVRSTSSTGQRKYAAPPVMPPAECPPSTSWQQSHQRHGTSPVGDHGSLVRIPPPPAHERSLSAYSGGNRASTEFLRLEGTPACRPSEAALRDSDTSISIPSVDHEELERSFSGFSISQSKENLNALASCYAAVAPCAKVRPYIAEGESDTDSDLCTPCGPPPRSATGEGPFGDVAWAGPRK
KCNQ2 inh: KCNQ2 (rat) channel inhibition | CHO-K1 KCNQ2, FluxOR thallium flux, 20 min; hits give low values | B-score at 10 µM | 1.1% of 310,000 active | AID 2156;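 active = fluorescence ratio B-score at most minus 3 library SDs, with starting brightness B-score within 2 library SDs, cut at about -5.5 in these data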
A number is an active result; 0 = inactive; - = no result shown. Rows were chosen to be rich in hits. Some 1.6% of all compounds tested hit in one or more screens of this group.

SMILES	KCNQ2 enhance	KCNQ2 inh
CC1=NN(C(=O)COc2ccccc2)C(O)(c2ccccc2)C1 (stereo not given)	0	0
Cc1cc(C)cc(NC(=S)N2CCC(NC(=O)C3CC3)CC2)c1	0	0
CCN(CC(=O)NCc1ccc(Cl)cc1)C(=O)CNS(=O)(=O)c1ccc(NC(C)=O)cc1	-	0
N#Cc1cc(-c2ccc(Cl)cc2)cnc1Sc1ccccc1	-	0
O=C(O)CCC(=O)N1N=C(c2ccc(Br)cc2)CC1c1cccc(Br)c1 (stereo not given)	-	0
O=C(Cc1ccc(F)cc1)Nc1nnc(-c2ccc(F)cc2)o1	-	0
FC(F)(F)c1cccc(CNC2c3ccccc3-c3ccccc32)c1	-	0
Cc1onc(-c2c(Cl)cccc2Cl)c1C(=O)Nc1ccc(C(N)=O)cc1	-	0
Cc1ccc(NC(=O)Cn2nnc(C(=O)NCCc3ccccc3)c2N)c(C)c1	-	0
CC(C)CN(/C=N/c1sc2c(c1C#N)CCCCC2)CC(C)C	0	-6.2
O=C(NCc1csc(-c2ccccc2)n1)c1cc(F)cc2c1OCOC2	0	-6.11
CCn1c(SC(C)C(=O)N2CCOCC2)nc2sc(C)c(C)c2c1=O (stereo not given)	0	0
Brc1cc2c(cc1CSc1ncccn1)OCO2	0	0
CCN(C)Cc1c(C(=O)N2CCc3ccccc3C2)nc2ccc(Cl)cn12	-	0
CCOc1ccc2nc(/N=C/c3c(C)[nH]n(-c4ccccc4)c3=O)sc2c1	20	0
C=C(C)c1cccc(C(C)(C)NC(=O)Nc2ccccc2OCC)c1	8.73	0
COc1c(Cl)cc(-c2noc(C)c2C(=O)NCc2ccc3c(c2)OCO3)cc1Cl	14	0
CN(c1ccccc1)S(=O)(=O)c1cc(Cl)ccc1Cl	-	0
Cn1c(O)c(N=Nc2nc(-c3ccccc3)cs2)c2ccccc21	22	0
O=C(NCCc1c[nH]c2ccccc12)c1cc2sccc2n1Cc1ccccc1	0	-6.5
CCOC(=O)c1c(NC(NC(C)=O)C(Cl)(Cl)Cl)sc2c1CCCC2 (stereo not given)	0	-6.5
CC(=O)Nc1ccc(NC(=O)C(C)OC(=O)CCCN2C(=O)c3cccc4cccc(c34)C2=O)cc1 (stereo not given)	-	0
Cn1c(CNC(=O)CNC(=O)Cc2ccccc2)cc(=O)n(C)c1=O	0	0
CC(=O)c1cccc(NS(=O)(=O)c2cc3c(cc2C)N(C(C)=O)CCO3)c1	0	0
O=C(COc1ccccc1)NC1CCN(Cc2ccccc2)CC1	-	0
SMILES	KCNQ2 enhance	KCNQ2 inh
Cc1cc(C)c(-c2cc(NC(=O)COC(=O)c3ccc(CO)cc3)n(-c3ccccc3)n2)cc1C	-	0
NS(=O)(=O)c1cccc(NS(=O)(=O)c2ccc3ccccc3c2)c1	0	0
O=C1CN(S(=O)(=O)c2ccc(Br)cc2)c2ccccc2N1	-	0
Cc1ccc(-c2cc(C(F)F)n3ncc(C(=O)N4CCN(c5ccccn5)CC4)c3n2)cc1	0	-5.7
CCOCCCNC(=O)c1ccc2c(c1)OCO2	-	0
CC(=O)Nc1cccc(OCC(=O)Nc2ccccc2)c1	0	0
CSCCC1NC(=O)N(C(C)C(=O)Nc2cc(Cl)cc(Cl)c2)C1=O (stereo not given)	0	0
COc1ccc(NC(=O)Cc2ccccc2)cn1	-	0
CCc1nc2sc3c(c2c(=S)[nH]1)CC(C)(C)OC3	0	0
CCCCn1c2c(c(=N)c3ccccc31)CCC2	-	0
COc1ccc(C(CNC(=O)c2oc3ccc(C)cc3c2C)N2CCCCC2)cc1 (stereo not given)	-	0
CCc1ccc(C2C(C#N)=C(N)OC3=C2C(=O)CCC3)s1 (stereo not given)	0	0
CC(C)(C)SCCNC(=O)COc1ccc(Cl)cc1	-	0
O=C(CCn1nnc2ccccc21)OCC(=O)c1ccc(F)cc1	0	0
CCc1cccc(CC)c1NC(=O)c1ccccc1CCc1ccccc1	0	-6.1
COc1ccc(OC)c(CCNC(=O)Cn2sc3nc(C)cc(C)c3c2=O)c1	0	-9.32
Cc1ccccc1/C=C1\SC(=S)N(/N=C/c2cc([N+](=O)[O-])ccc2O)C1=O	-	0
O=C(OCC(=O)N1CCCC1=O)C1COc2ccccc2O1 (stereo not given)	-	0
CCN(C(=O)COC(=O)c1ccc(Cl)cc1N)C1CCCCC1	0	-6.4
CCCOC(=O)/C(=C\C=C\c1ccccc1)NC(=O)c1ccccc1	-	0
O=C1c2ccccc2C(=O)N1CCC(c1ccc(F)cc1)c1ccco1 (stereo not given)	-	0
NC(=O)C(=O)N/N=C/c1c2ccccc2cc2ccccc12	0	0
O=C1c2ccccc2S(=O)(=O)N1CCS(=O)(=O)c1ccc(F)cc1	0	0
CNC(=O)N(O)C1N(/N=C/c2cc(Br)ccc2O)C(=S)SC1(C)C (stereo not given)	-	0
CCCCCCCC(=O)Nc1cc(C(=O)NCCC)ccc1N1CCC2(CC1)CC(c1ccccc1)=NO2	0	-6
SMILES	KCNQ2 enhance	KCNQ2 inh
COc1ccc(C(=O)CSc2nnc3n2CCCN3C(=O)Nc2ccccc2)cc1	0	0
O=C(c1cc(Cl)ccc1Cl)N1CCN(c2ccccn2)CC1	-	0
O=C(C1=C[C@H](C2CCCCC2)C[C@H](OCc2ccc(CO)cc2)O1)N1CCN(Cc2ccccc2)CC1	0	-6.71
COc1ccc(CCN(C)C(=O)c2cc(-c3ccccc3)nc3ccccc23)cc1OC	-	0
CCOc1ccccc1NC(=O)c1cccc2c1C(=O)N(C1CCCCC1)C2	0	-6.3
O=C(CSC1=NS(=O)(=O)c2ccccc21)Nc1ccccc1	0	-6.4
O=C(/C=C/c1ccccc1)N(c1ccccn1)C1CCCCC1	-	0
Cc1cccc(C(=O)Nc2nnc(C3=COCCO3)o2)c1	18	0
CCOC(=O)C1(Cc2ccccc2)CCCN(Cc2cccc(C(C)=O)c2)C1 (stereo not given)	0	-6
O=C(NCCc1ccc(F)cc1)Nc1ccccc1Cl	-	0
CCCC(=O)N(C1CC(C)C(C#N)(C#N)C1(C#N)C#N)N(C)C (stereo not given)	11	0
O=C(NNC(=S)NC1CCCCC1)c1cccs1	0	0
CC(C)(C)NC(=O)C(=O)NNC(=O)c1ccc(C(C)(C)C)cc1	12	0
c1ccc(CNc2ncnc3nc[nH]c23)cc1	0	0
CCc1ccc(Nc2nnc(SCC(=O)NCCN3C(=O)CSC3=O)s2)cc1	0	0
CN1CCN(C2Cc3cc(Cl)ccc3Sc3cc(F)ccc32)CC1 (stereo not given)	0	-6.9
Cc1ccc(CNC(=O)NC23CC4CC(CC(C4)C2)C3)cc1	11.1	0
COc1ccc(C(CNC(=O)c2ccc3c(c2)C(=O)N(CCC(C)C)C3=O)N2CCOCC2)cc1 (stereo not given)	0	-5.8
CCOP(=O)(c1ccccc1)c1nc(-c2ccccc2Cl)oc1N1CCCCC1 (stereo not given)	0	-5.61
Cc1cc(C)c(S(=O)(=O)NCc2csc(C)n2)c(C)c1	-	0
S=C(NCc1ccccc1)N1CCN(C2CCCCC2)CC1	0	0
COCCN1C(=O)/C(=C/c2ccc(OCc3ccc(C(=O)O)cc3)c(OC)c2)SC1=Nc1ccccc1	0	-6.1
O=C(C(=O)N1CCN(c2ccccc2)CC1)c1cn(CC(=O)N2CCCCCC2)c2ccccc12	0	0
Cc1cc(C)nc(SCc2nnc(SCc3ccc([N+](=O)[O-])cc3)n2Cc2ccco2)n1	0	-5.76
COc1ccc(Cl)cc1NC(=O)CCNS(=O)(=O)c1cccc2nonc12	0	0
